Luc counter = counter-screen: inhibitors of Kinase-Glo firefly luciferase. Q27757. Kinase-Glo luciferase, ATP luminescence, 8 min. Potency, µM (top dose mostly 38.3 µM), inactives show at the highest dose activity change, negative = inhibition, hits mostly inhibitors. 0.28% of 200,000 active; active = well fitted curve in the direction sought with a large enough effect; inconclusive = small, poorly fitted or top-dose-only effect, or another doubt; inactive = no such curve, though single readings can be large; an effect the other way counts as inactive or inconclusive; note: nearly all actives have a fitted effect of over 60% in size
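Recombinant Kinase-Glo luciferase, 10 uM ATP (linear range), luciferin; imidazole pH 7.2 / KCl / MgCl2 / Tween / BSA buffer; 8 min RT; luminescence.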
Lamin A splicing = changes lamin A minigene splicing in HeLa cells; Potency, µM (top dose mostly 46.1 µM), inactives show at the top dose ratio change, negative = inhibition, usual class: inhibitors; HeLa LMNA splicing GFP/RFP minigene ratio, 48 h; 0.01% of 200,000 active; active = well fitted inhibition curve with a large enough effect in the signal ratio, with a control signal flat, not every such curve was filed as active; inconclusive = small, poorly fitted or top-dose-only effect, or effect the other way, or a change in a side signal; the % refers to the signal ratio
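Read-out is the ratio of GFP to DsRed2 object intensity, acquired by 488 nm laser-scanning cytometry on HeLa lamin A-EGFP minigene reporter cells. Compound incubation 48 hrs at 37 °C in Opti-MEM with 2% FBS; DMSO 0.5% final.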
ALDH1A1 inh = inhibitors of human aldehyde dehydrogenase 1A1. P00352. Purified ALDH1A1, NADH fluorescence, propionaldehyde substrate. Potency, µM (titrated, usually from 75.3 µM), for the others: at the highest dose activity, negative = inhibition, actives largely listed as inhibitors. 7.3% of 220,000 active. AID 1030;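 note: plate controls were no enzyme wells and a reference inhibitor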
Target sequence (P00352 whole entry, looked up): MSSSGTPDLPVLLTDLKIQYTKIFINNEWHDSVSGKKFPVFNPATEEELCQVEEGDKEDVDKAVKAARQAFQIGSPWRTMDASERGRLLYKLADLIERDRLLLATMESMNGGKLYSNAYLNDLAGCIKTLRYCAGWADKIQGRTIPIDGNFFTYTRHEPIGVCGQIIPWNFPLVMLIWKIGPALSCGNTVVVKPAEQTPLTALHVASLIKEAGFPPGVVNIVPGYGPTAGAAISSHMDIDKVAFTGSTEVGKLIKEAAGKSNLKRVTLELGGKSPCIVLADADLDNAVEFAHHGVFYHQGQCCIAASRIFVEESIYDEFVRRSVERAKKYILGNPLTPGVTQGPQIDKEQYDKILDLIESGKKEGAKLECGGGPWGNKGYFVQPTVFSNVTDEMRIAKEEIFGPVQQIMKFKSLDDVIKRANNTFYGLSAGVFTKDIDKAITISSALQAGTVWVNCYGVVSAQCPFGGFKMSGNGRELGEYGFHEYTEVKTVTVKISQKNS
HPGD inh = inhibitors of human 15-hydroxyprostaglandin dehydrogenase (HPGD). 4.3% of 150,000 active. Potency, µM, without a hit: at the highest dose activity change, negative = inhibition, usual class: inhibitors. AID 894. purified HPGD, NADH fluorescence kinetic, PGE2 substrate. P15428
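NADH formation kinetics: reaction with 30 uM PGE2 and 1 mM NAD+ (final), 20 nM enzyme, Tris-HCl pH 8 with Tween 20, after 15 min compound preincubation at room temperature. Fluorescence change, last versus first of five reads.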
IMPase Li inh = IMPase inhibition in cells with lithium potentiation; 0.35% of 210,000 active; Potency, µM (series often up to 59.4 µM), without a hit: top-dose activity, negative = IMPase inhibition, actives largely listed as inhibitors; AID 1457; CHO-M1 cells, IP1 TR-FRET (IP-One), carbachol + lithium; active = well fitted curve in the direction sought with a large enough effect; inconclusive = small, poorly fitted or top-dose-only effect, or another doubt; inactive = no such curve, though single readings can be large; an effect the other way counts as inactive or inconclusive;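 note: IP1 builds up when IMPase is blocked and the TR-FRET signal falls; plate controls were basal vehicle for no effect and high inhibitor control for full effect; nearly all actives have a fitted effect of over 50% in size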
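Concentration–response in CHO-M1 cells, lithium-potentiated; 30 min at 37C. IP1 detected by competitive TR-FRET after 10 min lysis at RT. Hill-fitted AC50.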
An asterisk follows results filed as active; [ ] = dose if it differs, or a comment. Shown are actives, neighbours in structure and some others; about 9% of the full set was active somewhere. Unless noted, calls come from the whole dose curve; as a rule, active = well fitted inhibition curve with a large enough effect (not every such curve was filed as active); inconclusive = small, poorly fitted or top-dose-only effect, or another doubt; inactive = no such curve, though single readings can be large or run the other way. Unless noted, % is set by controls: 0 for no effect and ±100 for the full control effect; potency is the fitted concentration of half-maximal effect.

For O=C1CCC([N+](=O)[O-])C(c2ccc3c(c2)OCO3)N1 (stereo not drawn) the results were Luc counter 1%, ALDH1A1 inh 2% and IMPase Li inh 0%.
For COc1cc(/C=C(\C#N)c2nn(CCO)c(N)c2C#N)cc(OC)c1OC the results were Luc counter 1%, Lamin A splicing inconclusive, ALDH1A1 inh inconclusive and IMPase Li inh -2%.
C=CCS/C(N)=N\N=C\c1cc(Br)cc([N+](=O)[O-])c1O was read as ALDH1A1 inh 7.1µM*.
For COc1ccc(-c2cn3c(n2)sc2cc(C(=O)N4CCCCC4)ccc23)cc1 the results were Lamin A splicing 3%[46 µM].
For COc1ccc(C(=O)NCc2nnc(SCC(=O)N3CCc4ccccc43)o2)cc1OC the results were Luc counter 1%, Lamin A splicing -17%, ALDH1A1 inh -1%, HPGD inh -2% and IMPase Li inh 24%[38.3 µM].
For CCC(=O)NC(=S)Nc1ccccc1C(=O)OC the results were Luc counter -3%, Lamin A splicing -10%, ALDH1A1 inh -5%, HPGD inh -3% and IMPase Li inh -2%.
Screening Cc1c(C(=O)NCc2ccccc2)sc2nc3n(c(=O)c12)CCCCC3 returned Lamin A splicing 3%[46 µM].
Screening CCN(CC)c1ccc2c(c1)C(=O)N(C)C2=O returned Luc counter -3%, Lamin A splicing 10%, ALDH1A1 inh inconclusive, HPGD inh 18µM* and IMPase Li inh 8%[38.3 µM].
For S=c1[nH]nc(Cc2ccccc2)n1-c1ccccc1 the results were Luc counter -1%, Lamin A splicing -6%, ALDH1A1 inh inconclusive, HPGD inh inconclusive and IMPase Li inh 3%.
For CN(C)NC(=S)NC(=O)C12CC3CC(CC(C3)C1)C2 the results were Luc counter 5%, Lamin A splicing inconclusive, ALDH1A1 inh 28µM* and IMPase Li inh -7%.
Screening Cc1cc(C)n(-c2cc(N3CCN(C(=O)c4cccc(F)c4)CC3)ccc2[N+](=O)[O-])n1 returned Luc counter 4%, Lamin A splicing inconclusive, ALDH1A1 inh 4.5µM*, HPGD inh -13% and IMPase Li inh 0%.
CCSc1nnc(NC(=O)c2cccc(OCc3c(C)noc3C)c2)s1 was read as Luc counter -2%, Lamin A splicing inconclusive, ALDH1A1 inh inconclusive, HPGD inh 25µM* and IMPase Li inh -1%[38.3 µM].
For O=C(COC(=O)Cc1c(Cl)cccc1Cl)NCC1CCCO1 (stereo not drawn) the results were Luc counter 6%, ALDH1A1 inh -7% and IMPase Li inh 4%.
`CC(C)CC(=O)N1CCN(c2ccc([N+](=O)[O-])cc2Cl)CC1` gave Luc counter 0%, Lamin A splicing inconclusive, ALDH1A1 inh 32µM*, HPGD inh -11% and IMPase Li inh -1%.
For Cc1nc(CNS(=O)(=O)c2cc(C)c(C)cc2C)cs1 the results were Luc counter 4%, Lamin A splicing -2%, ALDH1A1 inh 13µM*, HPGD inh -9% and IMPase Li inh 8%[38.3 µM].
Screening CCOC(=O)N1CCc2c(sc(NC(=O)c3ccc(S(=O)(=O)N4CCCC4)cc3)c2C#N)C1 returned Luc counter 0%, Lamin A splicing inconclusive, ALDH1A1 inh inconclusive, HPGD inh -21% and IMPase Li inh 13%.
CC(=O)Nc1ccc(/C(C)=N\NC(=O)c2ccc(-c3ccccc3)cc2)cc1 was read as Luc counter 0%, ALDH1A1 inh 22µM* and IMPase Li inh -9%.
N#C/C(=C\c1ccc(O)c(O)c1)C(=O)NCCCc1ccccc1 was read as Luc counter 2%, Lamin A splicing inconclusive, ALDH1A1 inh inconclusive, HPGD inh 32µM* and IMPase Li inh 12%.
`O=C(COc1ccc(Cl)cc1)OCC(=O)N1CCCc2ccccc21` gave Luc counter 2%, Lamin A splicing -5%, ALDH1A1 inh 10%, HPGD inh -3% and IMPase Li inh 0%.
COc1ncnc2sc(-c3ccccc3)cc12 was read as Luc counter 10µM*, Lamin A splicing 6%, ALDH1A1 inh inconclusive, HPGD inh inconclusive and IMPase Li inh 5%[38.3 µM].
O=C(CSc1nnc(Cc2ccccc2)o1)N1CCCc2ccccc21 was read as Luc counter -3%, Lamin A splicing 1%, ALDH1A1 inh 18µM*, HPGD inh inconclusive and IMPase Li inh 18%[38.3 µM].
Screening O=C(O)/C=C\C(=O)Nc1ccccc1F returned Luc counter 5%, Lamin A splicing -5%, ALDH1A1 inh 35µM*, HPGD inh -4% and IMPase Li inh -4%.
O=C(C1=C(O)C(=O)N(CCOCCO)C1c1cccs1)c1cccs1 (stereo not drawn) was read as Luc counter -4%, Lamin A splicing inconclusive, ALDH1A1 inh 2.2µM*, HPGD inh -10% and IMPase Li inh 7.9µM*.
For O=P(O)(O)c1ccccc1OCCOCCOc1ccccc1P(=O)(O)O the results were Luc counter -1%, Lamin A splicing 0%, ALDH1A1 inh inconclusive, HPGD inh -7% and IMPase Li inh 13%[38.3 µM].
For COc1ccc(C(C(=O)NCC2CCCO2)N(C(=O)CNC(=O)c2cccs2)c2ccccc2C)cc1OC (stereo not drawn) the results were Luc counter 0%, Lamin A splicing inconclusive, ALDH1A1 inh 10% and IMPase Li inh 8%.
`COC(=O)[C@H]1O[C@@H](c2cc(OC)c(C)c(OC)c2OCc2ccccc2)[C@H](C)[C@@H]2O[C@]12C` gave Luc counter -3%, ALDH1A1 inh -1%, HPGD inh -9% and IMPase Li inh -2%.
`Cc1cccc(C)c1NC(=O)c1sc(-n2nc(C)c(Cc3ccc4c(c3)OCO4)c2C)nc1C` gave Lamin A splicing -4%[46 µM].
Screening CCOC(=O)/C=C/C(=O)Nc1cccc([N+](=O)[O-])c1 returned Luc counter -4%, Lamin A splicing inconclusive, ALDH1A1 inh -1%, HPGD inh 1.6µM* and IMPase Li inh -6%.
For CN(C)CCCN(C(=O)CCOc1ccccc1)c1nc2c(F)cccc2s1 the results were Luc counter -1%, ALDH1A1 inh 3.2µM* and IMPase Li inh -1%.
For COCC(=O)N1CCCC(CNS(=O)(=O)c2ccc(OC)cc2)C1 (stereo not drawn) the results were Luc counter 3%, Lamin A splicing -1%[46 µM], ALDH1A1 inh -8% and IMPase Li inh 6%.
Screening O=C(COC(=O)C12CC3CC(CC(C3)C1)C2)NC12CC3CC(CC(C3)C1)C2 returned Luc counter -1%, Lamin A splicing 22%[0.0737 µM], ALDH1A1 inh 14µM*, HPGD inh -26% and IMPase Li inh -7%[38.3 µM].
